Our source for the cell viability values is the supplement of paper PMC8699584.

The cell viability is a read-out of living cells in per cent, often relative to untreated cells.

Assay [1] deals with Molm13. The assay can be described thus: cell viability relative to DMSO control (bortezomib = 0%); higher = less growth inhibition. Conditions: 10 nM; 72 h. The method in brief: (§1)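 Viability was determined with CellTiter-Glo luminescence. Acute myeloid leukemia cells (1000 per well, 50 µL) were exposed for 72 h to 679 approved and investigational compounds at a single 10 nM dose in 384-well plates. Percentages came from per-plate linear regression, setting DMSO-treated wells to 100% and positive-control-treated wells to 0%.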

For assay [2], the system named is Mv4-11. Described as above. Particulars: 10 nM; 72 h. The method in brief: as §1

± gives the standard deviation of the averaged measurements.

Take `NC(=O)c1ccc2nc(-c3ccc(Oc4ccc(Cl)cc4)cc3)[nH]c2c1`: the figures for the cell viability in assay [1] and in assay [2] were 100 ± 13% and 114 ± 6.3%, respectively.
The corresponding values for `O=C(O)c1cc(O)c2c(c1)[C@@H]([C@H]1c3cc(C(=O)O)cc(O)c3C(=O)c3c(O[C@@H]4O[C@H](CO)[C@@H](O)[C@H](O)[C@H]4O)cccc31)c1cccc(O[C@@H]3O[C@H](CO)[C@@H](O)[C@H](O)[C@H]3O)c1C2=O` [Sennoside B] are 101 ± 12% and 91.4 ± 16%.
The corresponding values for `O=c1[nH]c(C2CCCN2)nc2c1oc1ccc(Cl)cc12` (stereo unspecified) are 96.9 ± 13% and 107 ± 3.5%.
The corresponding values for `CC(C)(C)n1nc(-c2cccc3ccccc23)c2c(N)ncnc21` are 95.9 ± 9.6% and 110 ± 10%.
`CC(C)=CCC[C@](C)(O)[C@H]1CC[C@]2(C)[C@@H]1[C@H](O)C[C@@H]1[C@@]3(C)CC[C@H](O)C(C)(C)[C@@H]3[C@@H](O[C@@H]3O[C@H](CO)[C@@H](O)[C@H](O)[C@H]3O[C@@H]3O[C@@H](C)[C@H](O)[C@@H](O)[C@H]3O)C[C@]12C` [Ginsenoside Rg2]: the results for the cell viability in assay [1] and in assay [2] were 94.4 ± 23% and 93.6 ± 9.2%, respectively.
As for `O=C1Cc2c([nH]c3ccc(Br)cc23)-c2ccccc2N1` [Kenpaullone], the cell viability amounted to 88 ± 2.5% in assay [1] and 111 ± 5.9% in assay [2].
The corresponding values for `COc1ccc(CNc2nc(N(CCO)CCO)nc3c2ncn3C(C)C)cc1` are 102 ± 7% and 104 ± 8.2%.
The corresponding values for `O=C1NC(=O)[C@@H](c2cn3c4c(cccc24)CCC3)[C@@H]1c1c[nH]c2ccccc12` [Tivantinib (ARQ 197)] are 105 ± 3.9% and 115 ± 11%.
The like results for `CC[C@@](C)(Nc1ccnc(-c2c[nH]c3ncccc23)n1)C(=O)NCC(F)(F)F` [Decernotinib(VX-509)] were, in that order, 98.6 ± 1.4% and 89.3 ± 6.1%.
For the compound `CC1(C)CN(C(=O)c2ccc(-c3cccc4nc(NC(=O)C5CC5)nn34)cc2)C1` [Solcitinib], the cell viability in assay [1] amounted to 115 ± 6.5%; in assay [2], 114 ± 3.3%.
The corresponding values for `O=C1NC(=O)C(=Cc2ccc(-c3ccc(F)cc3)o2)S1` (stereo in doubt) are 106 ± 12% and 108 ± 13%.
The corresponding values for `Oc1ccc(Nc2nc(-c3ccc(Cl)cc3)cs2)cc1` [Sphingosine Kinase Inhibitor 2] are 101 ± 17% and 108 ± 7.4%.
The corresponding values for `C=CC(=O)Nc1cccc(Nc2nc(Nc3ccc(OCCOC)cc3)ncc2F)c1` are 103 ± 10% and 110 ± 6.4%.
In the case of `Cc1ccc(C(=O)Nc2ccc(CN3CCN(C)CC3)c(C(F)(F)F)c2)cc1C#Cc1cnc2cccnn12`, the cell viability was found to be 6.99 ± 13% in assay [1] and 3.31 ± 4.5% in assay [2].
The corresponding values for `CN(C)C/C=C/C(=O)Nc1ccc(C(=O)Nc2cccc(Nc3ncc(Cl)c(-c4c[nH]c5ccccc45)n3)c2)cc1` are 88 ± 18% and 95.3 ± 1.1%.
The corresponding values for `O=C(COc1ccc(Cl)cc1)NC1CCC(NC(=O)COc2ccc(Cl)cc2)CC1` (stereo unspecified) are 109 ± 1.8% and 111 ± 14%.
Turning to `Cc1ccc(Nc2nccc(N(C)c3ccc4c(C)n(C)nc4c3)n2)cc1S(N)(=O)=O` [Pazopanib], the values for the cell viability in assay [1] and in assay [2] were 101 ± 36% and 104 ± 4.1%, respectively.
The corresponding values for `COc1cc2ncnc(Nc3cccc(O)c3)c2cc1OC` are 109 ± 6.3% and 109 ± 8.6%.
The like results for `Cc1ccc(F)c(NC(=O)Nc2ccc(-c3cccc4[nH]nc(N)c34)cc2)c1` [Linifanib (ABT-869)] were, in that order, 61.8 ± 4% and 73.9 ± 13%.
The corresponding values for `Nc1nc(O)c2ncn(CCC(CO)CO)c2n1` [Penciclovir] are 111 ± 8% and 104 ± 2.1%.
As to `COc1ncc(-c2ccc3nccc(-c4ccnnc4)c3c2)cc1NS(=O)(=O)c1ccc(F)cc1F`, the cell viability in assay [1] turned out to be 61.5 ± 19%; in assay [2], 76.1 ± 1.9%.
In the case of `Cc1cccc(/C=N/Nc2cc(N3CCOCC3)n3nc(-c4ccncc4)cc3n2)c1`, the results for the cell viability in assay [1] and in assay [2] were 95.5 ± 11% and 122 ± 4.4%, respectively.
The like results for `COc1ccc(S(=O)(=O)N(CCO)c2ccccc2CN(C)C/C=C/c2ccc(Cl)cc2)cc1` [KN-93 Phosphate] were, in that order, 99.1 ± 2.2% and 101 ± 5.2%.
The corresponding values for `CC(C)c1ccc2c(c1)CC[C@H]1[C@](C)(CN)CCC[C@]21C` [Leelamine] are 96.7 ± 8.5% and 101 ± 9.8%.
The corresponding values for `N#Cc1c(NC(=O)c2cccc3ccccc23)sc2c1CCCC2` are 102 ± 21% and 114 ± 4.2%.
Regarding `Cc1cc(Nc2nn(-c3ccccc3)c(=O)c3ccccc23)n[nH]1` [Phthalazinone pyrazole], the cell viability in assay [1] turned out to be 94.1 ± 9.4%; in assay [2], 101 ± 15%.
Regarding `N#C/C(=C\c1ccc(O)c(O)c1)C(=O)NCc1ccccc1`, the cell viability in assay [1] worked out at 96.4 ± 11%; in assay [2] it was 100.7 ± 0.73%.
The like results for `COc1cc(Nc2ncc(F)c(Nc3ccc4c(n3)NC(=O)C(C)(C)O4)n2)cc(OC)c1OC` [R406 free base] were, in that order, 101.7 ± 0.97% and 105 ± 1.6%.
The like results for `CCc1cnn2c(NCc3ccc[n+]([O-])c3)cc(N3CCCC[C@H]3CCO)nc12` were, in that order, 93.2 ± 28% and 86.6 ± 15%.
The corresponding values for `Cc1[nH]c(/C=C2\C(=O)Nc3ccc(S(=O)(=O)N(C)c4cccc(Cl)c4)cc32)c(C)c1C(=O)N1CCN(C)CC1` are 104 ± 22% and 107 ± 13%.
For `COc1c(C)c(C(=O)c2ccc(N)c(C(=O)O)c2)n2ccccc12`, the cell viability was 107 ± 23% in assay [1] and 114 ± 7.3% in assay [2].
The like results for `Cc1ccc(NC(=O)c2ccc(CN3CCN(C)CC3)cc2)cc1Nc1nccc(-c2cccnc2)n1` [Imatinib (mesylate)] were, in that order, 111 ± 16% and 121 ± 22%.
The corresponding values for `CN(C)CCOc1ccc(-c2nc(-c3ccncc3)c(-c3ccc4c(c3)CC/C4=N\O)[nH]2)cc1` are 103 ± 23% and 101 ± 4%.
